Screens deposited in PubChem BioAssay by National Center for Advancing Translational Sciences (NCATS).
The entries come from a sample that favours hits as a whole.
Giardia FBPA inh: inhibitors of Giardia lamblia fructose-1,6-bisphosphate aldolase. A8B2U2. purified Giardia FBPA. Potency, µM (titrated, usually from 59.6 µM), without a hit: top-dose activity, negative = inhibition, most hits filed as inhibitors. actives 0.71% (n = 290,000); note: potency is the fitted concentration of half-maximal effect; % is set by controls: 0 for no effect and ±100 for the full control effect; nearly all actives have a fitted effect of over 55% in size
Target sequence (A8B2U2 whole entry, looked up): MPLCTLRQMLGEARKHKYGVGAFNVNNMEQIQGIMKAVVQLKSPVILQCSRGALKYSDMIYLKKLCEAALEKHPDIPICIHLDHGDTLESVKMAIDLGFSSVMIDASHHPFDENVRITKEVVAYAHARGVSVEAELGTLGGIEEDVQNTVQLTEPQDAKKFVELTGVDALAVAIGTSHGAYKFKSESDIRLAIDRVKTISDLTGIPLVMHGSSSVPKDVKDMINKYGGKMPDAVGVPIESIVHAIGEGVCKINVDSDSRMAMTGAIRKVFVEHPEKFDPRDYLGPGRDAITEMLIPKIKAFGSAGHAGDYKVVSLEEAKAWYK
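Giardia FBPA (40 nM reagent) was preincubated 10 min at RT with compound (up to 57.5 uM final), then substrate plus GAPDH/TPI/NAD/arsenate coupling system with diaphorase/resazurin was added; resorufin fluorescence (525/598 nm) was read after 20 min.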
CHX counter: counter-screen hit for Shiga toxin inhibitors, cycloheximide; cell reporter, cycloheximide protein synthesis inhibition counterscreen; AID 2314; actives 12% (n = 300,000); max response, %; in the data active = max response mostly above about 13%, no sharp cut-off; inactive = mostly below about 14%; note: read at 38.3 µM for the half of the compounds with a filed dose; 0% is about no effect
Tb PYK inh: T. brucei pyruvate kinase inhibition; actives 0.12% (n = 410,000); TbPYK enzyme, Kinase-Glo Plus ATP luminescence, 45 min; Potency, µM (series often up to 76.8 µM), for inactives: at the top dose activity, negative = inhibition, most hits filed as inhibitors; note: potency is the fitted concentration of half-maximal effect; % is set by controls: 0 for no effect and ±100 for the full control effect; nearly all actives have a fitted effect of over 50% in size
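Luminescent Kinase-Glo Plus end-point after 45 min room-temperature reaction of T. brucei pyruvate kinase started with 130 uM ADP (final). Buffer TEA 50 mM pH 7.2 with KCl, MgCl2, BSA, Tween-20; titration-based qHTS with fitted concentration-effect curves.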
Shiga toxin inh: blocks Shiga toxin action in Vero cells; inhibition, % at 38.7 µM; AID 2315; actives 9.2% (n = 290,000); Vero cells, Shiga toxin protein synthesis inhibition reporter; in the data active = inhibition mostly above about 28%, no sharp cut-off; inactive = mostly below about 43%; note: 0% is about no effect
Sm TGR block: blocks Schistosoma mansoni thioredoxin glutathione reductase. Q962Y6. purified TGR, DTNB reduction, TNB absorbance 405 nm. actives 3% (n = 360,000). AID 485364. Potency, µM (top dose mostly 114 µM), without a hit: at the highest dose activity change, negative = inhibition, hits mostly inhibitors; note: potency is the fitted concentration of half-maximal effect; % is set by controls: 0 for no effect and ±100 for the full control effect; nearly all actives have a fitted effect of over 60% in size
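TGR 20 nM + NADPH 100 uM (dispensed conc.), cpd preinc 15 min RT; start with NADPH (500 uM addition) then DTNB (15 mM addition). Kinetic TNB absorbance, 405 nm filter. Four-parameter Hill fit across titration.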
LmPK inhibitor: blocks Leishmania mexicana pyruvate kinase activity; Q27686; purified LmPK, Kinase-Glo ATP luminescence, 1 h; Potency, µM (top dose mostly 57.5 µM), for the others: at the highest dose activity change, negative = inhibition, most hits filed as inhibitors; actives 0.37% (n = 290,000); AID 1721; note: potency is the fitted concentration of half-maximal effect; % is set by controls: 0 for no effect and ±100 for the full control effect
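Kinase-Glo luminescence read after 1 h RT reaction of 0.1 nM LmPK with 0.5 mM PEP and 0.1 mM ADP. Activity scaled between uninhibited and enzyme-free controls.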
Numbers without * were called inactive; ? = inconclusive; nt = not tested or not shown; [ ] = dose if it differs, or a comment. Unless noted, calls come from the whole dose curve; as a rule, active = well fitted curve in the direction sought with a large enough effect; inconclusive = small, poorly fitted or top-dose-only effect, or another doubt; inactive = no such curve, though single readings can be large; an effect the other way counts as inactive or inconclusive.

SMILES	Giardia FBPA inh	CHX counter	Tb PYK inh	Shiga toxin inh	Sm TGR block	LmPK inhibitor
Clc1ccc(-c2nc(Cc3ccccc3)no2)cc1	0%	31*	-3%	38	?	-2%
CC(=O)C(C)Oc1ccc(Cc2ncc(C(F)(F)F)cc2Cl)cc1 (centres undefined)	3%	-1	-1%	11	nt	-4%
CCC(=O)Nc1ccc(NC(=O)c2cc3ccccc3o2)c(OC)c1	3%	27*	2%	34*	0%	1%
O=C(NCc1ccccc1)C1=C[C@@H](c2ccccc2)C[C@@H](OCc2ccc(CO)cc2)O1	?	2	0%	22	50µM*	-1%
COc1cccc(-c2nc(SCC(=O)NC3CCCC3)c(-c3ccc(F)cc3)[nH]2)c1	nt	nt	4%	nt	6%	nt
CCCCNC(=O)CCC(=O)Nc1ccc2nc(N3CCC(C)CC3)cc(C)c2c1	-13%	30*	-3%	55*	-11%	4%
COc1ccccc1NC(=O)CSc1nnc(-c2ccc(C)cc2)o1	3%	41*	-9%	56	2%	-1%
O=C(Cc1c(Cl)cccc1Cl)OCC(=O)c1ccc[nH]1	nt	nt	-10%	nt	nt	nt
O=C(CSc1nnc(-c2cccc(F)c2)o1)N1CCCC1	nt	23*	1%	36	9%	-10%
O=C1c2ccccc2NC2(CCCCC2)N1c1ccc(O)cc1	4%	14*	-11%	29	-8%	-9%
Cc1ccc(NC(=O)C2COc3ccccc3O2)cc1 (centres undefined)	5%	35*	3%	105*	2%	-7%
CC(=O)Nc1ccc(-c2csc(Nc3ncccn3)n2)cc1	1%	33*	1%	81*	8%	-2%
Cc1ccc(CSCC(=O)Nc2ccccc2C(=O)O)cc1	-12%	36*	-3%	47*	8%	-3%
CCCCN(CC)C(=O)c1ccc2c(c1)NC(=O)c1ccccc1S2	nt	nt	2%	nt	0%	nt
O=C1c2ccccc2C(c2nnnn2Cc2ccccc2)N1Cc1ccc2c(c1)OCO2 (centres undefined)	nt	nt	2%	nt	nt	nt
O=C(NCC1CCCO1)Nc1cccc(Cl)c1 (centres undefined)	-1%	17*	5%	27*	2%	-5%
CCOC(=O)C1=C(N)Oc2ccc(Br)cc2C1C(C#N)C(=O)OCC (centres undefined)	-18%	-3	nt	-4	nt	nt
CCC(C)/C(C)=N/NC(=O)CSc1nc2ccccc2[nH]1 (centres undefined)	-7%	16	0%	67*	3%	-2%
COc1cccc(CNS(=O)(=O)c2cc3[nH]c(=O)c(=O)[nH]c3cc2C)c1	nt	nt	3%	nt	-5%	nt
O=C(Nc1ccc2ccccc2n1)Nc1cccs1	7%	-1	3%	31	-1%	5%
CC(=O)Nc1ccc(NC(=O)CCC(=O)c2ccc(C)cc2)cc1	nt	nt	2%	nt	5%	nt
CN(C(=O)CSc1nnc(NC2CCCCC2)s1)C1CCS(=O)(=O)C1 (centres undefined)	0%	-3	-3%	-3	10%	-2%
CNC(=S)N1CCN(c2cccc(OC)c2)CC1	1%	-3	3%	-13	0%	-3%
COCCCNC(=O)C1CCN(c2nc3ccc(Cl)cc3[nH]2)CC1	nt	nt	-3%[15.4 µM]	nt	1%	nt
CC1CCN(C(=O)c2cc(-c3ccc(Cl)cc3)on2)CC1	nt	nt	-1%	nt	5%	nt
Nc1nc(N)c2cc(S(=O)(=O)c3ccc4ccccc4c3)ccc2n1	nt	nt	-6%	nt	nt	nt
Cc1ccc(-c2nc3ccccc3s2)cc1NC(=S)NC(=O)/C=C/c1ccco1	6%	29*	-6%	63*	?	4%
O=C(Oc1ccc(Cl)c2cccnc12)N1CCCCC1	0%	12	-16%	35	?	3%
